In PubChem BioAssay (NCATS):
“And” between values parts separate entries of the source, which are not always exact repeats. Identical values can stand only once. Results filed as inconclusive are left out. Values without a mark were called inactive. The source made the active and inactive calls. Calls follow the shape of the dose curve; as a rule, active = well fitted inhibition curve with a large enough effect; inconclusive = small, poorly fitted or top-dose-only effect; inactive = flat fitted curve, though single readings scatter.

Columns and labels:
KB-3-1 = experiment: Cytotoxic Profiling of Annotated Libraries Using Quantitative High-Throughput Screening (AID 1296008); settings: Five cell lines viability, CellTiter-Glo ATP luminescence, 48-72 h; max response: active compounds read low; as to max response: % is scaled to controls: 0 for no effect and ±100 for the full control effect
Summary of the method: (§1)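 Cytotoxicity was measured as CellTiter-Glo ATP luminescence, read after 10 min at room temperature. Compound treatment of the cells lasted 48 or 72 hr at 37 degrees Celsius in a qHTS format.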

NIH3T3 = experiment: as above; settings: Five cell lines viability, CellTiter-Glo ATP luminescence, 48-72 h; max response: active compounds read low
Summary of the method: as §1

HEK293T = experiment: qHTS assay to identify novel small-molecules to repurpose for Merkel cell carcinoma treatment (AID 1296009); settings: MCC and control cell lines, CellTiter-Glo viability, 72 h
Summary of the method: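 72 hr, 37 degree celsius; NPC 8-pt / MIPE 11-pt dose response; compound pinned in DMSO; CellTiter-Glo, 10 min RT, luminescence; normalized to no-cell and DMSO controls.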

N140 = experiment: qHTS profiling for inhibitors of Plasmodium falciparum proliferation (AID 504749); settings: P. falciparum in erythrocytes, SYBR Green DNA, 72 h; series mostly up to 28.7 µM
Summary of the method: (§2)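 Infected RBCs, 0.3% parasitemia/2.5% Hct final; cpd 72 h, 37 C, 5% CO2; lysis buffer with saponin/triton/SYBR Green I, o/n RT dark; FI 485/535; norm. to artemisinin (0.29 uM) and DMSO.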

P93_24 = experiment: as above; settings: P. falciparum in erythrocytes, SYBR Green DNA, 72 h; series mostly up to 28.7 µM
Summary of the method: as §2

PAD = experiment: as above; settings: P. falciparum in erythrocytes, SYBR Green DNA, 72 h; series mostly up to 28.7 µM
Summary of the method: as §2

PC15 = experiment: as above; settings: P. falciparum in erythrocytes, SYBR Green DNA, 72 h; series mostly up to 28.7 µM
Summary of the method: as §2

PC26 = experiment: as above; settings: P. falciparum in erythrocytes, SYBR Green DNA, 72 h; series mostly up to 28.7 µM
Summary of the method: as §2

PC49 = experiment: as above; settings: P. falciparum in erythrocytes, SYBR Green DNA, 72 h; series mostly up to 28.7 µM
Summary of the method: as §2

SC27B = experiment: as above; settings: P. falciparum in erythrocytes, SYBR Green DNA, 72 h; series mostly up to 28.7 µM
Summary of the method: as §2

TAB109 = experiment: as above; settings: P. falciparum in erythrocytes, SYBR Green DNA, 72 h; series mostly up to 28.7 µM
Summary of the method: as §2

TAB113 = experiment: as above; settings: P. falciparum in erythrocytes, SYBR Green DNA, 72 h; series mostly up to 28.7 µM
Summary of the method: as §2

TAB165 = experiment: as above; settings: P. falciparum in erythrocytes, SYBR Green DNA, 72 h; series mostly up to 28.7 µM
Summary of the method: as §2

W2 = experiment: as above; settings: P. falciparum in erythrocytes, SYBR Green DNA, 72 h; series mostly up to 28.7 µM
Summary of the method: as §2

P94_40 = experiment: as above; settings: P. falciparum in erythrocytes, SYBR Green DNA, 72 h
Summary of the method: as §2
Also: nearly all actives have a fitted effect of over 60% in size.
Potency is read from the fitted curve at half-maximal effect.

N[C@@H](C(=O)N[C@H]1C(=O)N2C(C(=O)O)=C(Cl)CC[C@H]12)c1ccccc1
max response (KB-3-1): -8.22%

COc1cc(CCO)ccc1O[C@@H]1O[C@H](CO)[C@@H](O)[C@H](O)[C@H]1O
max response (KB-3-1): 7.87% | max response (NIH3T3): -23.9%

CCCCCC(O)/C=C/C=O (configuration not stated)
max response (KB-3-1): -19%

C[C@H](Oc1cc(-n2cnc3ccc(CN4CCN(C)CC4)cc32)sc1C(N)=O)c1ccccc1C(F)(F)F
Potency (KB-3-1): 1.03 µM (active) | Potency (NIH3T3): 18.4 µM (active) | Potency (HEK293T): 1.3 µM (active)

CC(O)(C(=O)O)C1CCC2(C)C1CCC1(C)C2CCC2C3(C)CCC(O)C(C)(COC4OC(CO)C(O)C(O)C4O)C3CCC21C (configuration not stated)
max response (KB-3-1): 1.95% | max response (NIH3T3): -2.95%

O=C1C(c2[nH]c3ccc(S(=O)(=O)O)cc3c2O)=Nc2ccc(S(=O)(=O)O)cc21
max response (KB-3-1): 3.94% and -6.29%

O=c1cc(N2CCOCC2)nc2c3ccccc3ccn12
max response (KB-3-1): -19.2% | max response (NIH3T3): -3.69%

NCCCC[C@H](NC(=O)[C@@H]1CCCN1C(=O)[C@@H]1CSSC[C@H](N)C(=O)N[C@@H](Cc2ccc(O)cc2)C(=O)N[C@@H](Cc2ccccc2)C(=O)N[C@@H](CCC(N)=O)C(=O)N[C@@H](CC(N)=O)C(=O)N1)C(=O)NCC(N)=O
max response (KB-3-1): 0.366% and -14.6%

CCCCCCCCCCCCCCCCCC(=O)[O][Al]
max response (KB-3-1): -8.23%

CC1(C)C2CC[C@]3(C)[C@H](C(=O)C=C4[C@@H]5C[C@@](C)(C(=O)O)CC[C@]5(C)CC[C@]43C)[C@@]2(C)CC[C@@H]1O[C@H]1O[C@H](C(=O)O)[C@@H](O)[C@H](O)[C@H]1O[C@@H]1O[C@H](C(=O)O)[C@@H](O)[C@H](O)[C@H]1O (some centres not stated)
max response (KB-3-1): -22.6%

CCCOc1ccc2nc(NC(=O)OC)sc2c1
Potency (N140): inactive | Potency (P93_24): inactive | Potency (PAD): inactive | Potency (PC15): inactive | Potency (PC26): inactive | Potency (PC49): inactive | Potency (SC27B): inactive | Potency (TAB109): inactive | Potency (TAB113): inactive | Potency (TAB165): inactive | Potency (W2): inactive | Potency (KB-3-1): 10.3 µM (active)

Cc1[nH]cnc1C[C@H]1CCc2c(C)c3ccccc3n2C1=O
max response (KB-3-1): -19%

C=C1C(=O)OC2C3=C(C)C(=O)CC3C(C)CC(O)C12 (configuration not stated)
max response (KB-3-1): 9.21% | max response (NIH3T3): -16.4%

CO/N=C(\C(=O)N[C@@H]1C(=O)N2C(C(=O)OCOC(=O)C(C)(C)C)=C(/C=C\c3scnc3C)CS[C@H]12)c1csc(N)n1
max response (KB-3-1): -14.1%

Cc1ccc(NC(=O)N2CCN(c3nc(N)nc4sc(-c5cccnc5)nc34)CC2)cc1
max response (KB-3-1): -18.9% | Potency (NIH3T3): 2.91 µM (active)

C=C[C@@]1(C)CCC2C(=CCC3[C@]2(C)CCC[C@@]3(C)C(=O)O)C1 (some centres not stated)
max response (KB-3-1): -10.5% | max response (NIH3T3): -28.5%

C=CCNC1=C2C[C@@H](C)C[C@H](OC)[C@H](O)[C@@H](C)/C=C(\C)[C@H](OC(N)=O)[C@@H](OC)/C=C\C=C(/C)C(=O)NC(=CC1=O)C2=O
Potency (N140): 0.891 µM (active) | Potency (P93_24): 1.26 µM (active) | Potency (P94_40): 0.794 µM (active) | Potency (PAD): 2 µM (active) | Potency (PC15): 2 µM (active) | Potency (PC26): 1.51 µM (active) | Potency (PC49): 6.31 µM (active) | Potency (SC27B): 1.78 µM (active) | Potency (TAB109): 2 µM (active) | Potency (TAB113): 1.78 µM (active) | Potency (TAB165): 1.41 µM (active) | Potency (W2): 1.2 µM (active) | max response (KB-3-1): -34.3%

CCN(CC)C(=O)c1ccc(Nc2nc(OCC3CCCCC3)c3[nH]cnc3n2)cc1
Potency (KB-3-1): 14.6 µM (active) | Potency (NIH3T3): 10.3 µM (active)

CC(=O)O[C@@H]1[C@@H](OC(C)=O)[C@H](C)O[C@@H](O[C@H]2[C@@H]3C=CO[C@@H](O[C@@H]4O[C@H](CO)[C@@H](O)[C@H](O)[C@H]4O)[C@@H]3[C@@]3(CO)O[C@@H]23)[C@@H]1OC(=O)/C=C/c1ccccc1
max response (KB-3-1): 2.67% | max response (NIH3T3): -8.05%
